Compounds with a hit are over-represented: about 32% of the library has one in this group of screens.
PostGolgi ctrl: growth of the yeast control strain, post-Golgi counter-screen; efflux-deficient yeast background strain, growth absorbance A615, 16 h; inhibition, % at 10 µM; 98,000 tested, 5% active; AID 738
PostGolgi yeast: growth inhibition of a yeast mutant, post-Golgi transport screen. post-Golgi transport phenotypic cell assay. inhibition, % at 10 µM. 98,000 tested, 0.9% active. AID 739;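 further: yeast cells grown in 1536-well plates; yeast grown about 18 h at 30C before absorbance read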
CYP2C9 activ: CYP2C9 (human) activation; P11712; activation factor at 5 µM; 96,000 tested, 1.4% active; recombinant CYP2C9, luciferin-H conversion, luminescence; active compounds read high; factor 1 = untreated enzyme, 0 = blocked;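 active means activation factor of 2 or more for CYP2C9 at a 5 µM dose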;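 further: 0 = sulfaphenazole-blocked wells and 1 = vehicle-only wells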
Target sequence (P11712 whole entry, looked up): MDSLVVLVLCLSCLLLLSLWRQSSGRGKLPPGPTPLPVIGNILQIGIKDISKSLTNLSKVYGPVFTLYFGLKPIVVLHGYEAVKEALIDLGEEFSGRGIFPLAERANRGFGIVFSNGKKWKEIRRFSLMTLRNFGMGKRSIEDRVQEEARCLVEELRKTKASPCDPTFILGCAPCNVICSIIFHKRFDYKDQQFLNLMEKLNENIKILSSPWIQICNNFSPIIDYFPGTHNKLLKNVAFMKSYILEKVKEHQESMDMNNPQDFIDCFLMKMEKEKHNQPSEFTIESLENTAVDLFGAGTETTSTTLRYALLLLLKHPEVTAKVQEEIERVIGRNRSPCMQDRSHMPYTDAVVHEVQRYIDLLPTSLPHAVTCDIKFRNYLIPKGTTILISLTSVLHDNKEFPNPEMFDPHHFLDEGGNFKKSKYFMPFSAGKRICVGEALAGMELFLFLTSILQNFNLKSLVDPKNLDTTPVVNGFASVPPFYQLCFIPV
CYP2C19 act: cytochrome P450 2C19 (human) activation; P33261; recombinant CYP2C19, luciferin-H EGE luminescence; active compounds read high; 0 = fully inhibited enzyme, 1 = untreated enzyme; 96,000 tested, under 10 active; activation factor at 5 µM;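 active means activation factor of at least 2 at 5 µM in the primary screen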;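 further: 0 = wells with 2.5 mM tranylcypromine and 1 = vehicle-only wells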
CYP2C19 inh: blocks human cytochrome P450 2C19; CYP2C19 Supersomes, luciferin-H EGE luminescence, 30 min; inhibition, % at 5 µM; 96,000 tested, 21% active; AID 778;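 active means CYP2C19 inhibition above a set limit at 5 µM in the primary screen, cut at about 50% in these data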;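 further: plate controls were negative control wells for no effect and 2.5 mM tranylcypromine positive control for full effect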
CYP2C9 inhib: blocks human cytochrome P450 2C9; P11712; CYP2C9 Supersomes, luciferin-H conversion, luminescence; inhibition, % at 5 µM; 96,000 tested, 20% active;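 active means blocking of liver enzyme CYP2C9 beyond about 50% at 5 µM, limit read from the data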
The depositor's hits bear a star; . = not tested or not shown. Unless noted, no stated cut-off is given here; in the data, active means inhibition above about 30%; inactive means the rest.

SMILES | PostGolgi ctrl | PostGolgi yeast | CYP2C9 activ | CYP2C19 act | CYP2C19 inh | CYP2C9 inhib
CC1CN(O)C2CCc3nonc3C12O (stereo not drawn) | 18.6 | -3.0 | 0.9 | 1 | 4.1 | 5.5
CCCCc1ccc2[nH]cc(CCN)c2c1 | 7.3 | -4.4 | 0.4 | 0.7 | 34.5 | 62.6*
O=C(c1ccc2c(=O)n(Cc3ccc4c(c3)OCO4)c(=S)[nH]c2c1)N1CCC2(CC1)OCCO2 | 7.9 | -0.6 | 0.7 | 1 | -1.8 | 25.7
O=C1CC(C(=O)N2CCC3(CC2)OCCO3)CN1CCc1ccccc1 (stereo not drawn) | 31.6* | -4.2 | 1 | 0.7 | 26.1 | 1.3
CC1=C(C(=O)N2CCC3(CC2)OCCO3)C2(CCC(C)CC2)OC1=O (stereo not drawn) | -3.2 | -2.5 | 0.6 | 0.1 | 92.7* | 44.8
CNC(=O)Oc1ccc2c(c1)C(=O)c1ccccc1CO2 | -1.9 | -0.9 | 0.6 | 0.4 | 60.6* | 39.6
CC1=C(/C=C/c2ccccc2)CCN(C)C1 | 4.4 | -2.7 | 0.8 | 0.9 | 9.4 | 18.8
COc1ccc(C2SCC(=O)Nc3c2c(C)nn3-c2ccccc2)cc1 (stereo not drawn) | 3.7 | -3.4 | 0.5 | 0.9 | 11.3 | 52.2*
Cc1cccc(C)c1NC(=O)c1cccn(Cc2ccc3c(c2)OC(F)(F)O3)c1=O | 75.2* | -10.7 | 0.7 | 0.3 | 68.2* | 33.9
CCCCSC1=NN1c1nc(N)nc(C)c1CC | 5.0 | 2.2 | 0.7 | 0.6 | 39.0 | 34.3
CCOC(=O)c1c(C)n(Cc2ccccc2)c2ccc(OCC(O)CN3C(=O)CNC3=O)cc12 (stereo not drawn) | 18.8 | 3.3 | 0.1 | 0.3 | 68.5* | 87.4*
O=c1c2ccccc2nc(CSc2ncnc3nc[nH]c23)n1-c1ccc(Cl)c(Cl)c1 | 0.0 | 9.0 | 0.6 | 0.7 | 27.6 | 43.5
COc1ccc(OC)c(N2C(=O)NC(=O)C3(Cc4cc(C)ccc4N(C)C3)C2=O)c1 (stereo not drawn) | -3.8 | -2.1 | 0.2 | 0.6 | 39.5 | 80.1*
CC(C)NC(C)C(=O)C12CC3CC(CC(C3)C1)C2 (stereo not drawn) | 13.1 | 7.7 | 1.1 | 1.2 | -16.1 | -13.8
Cc1cccc(CN2CCN(CC(=O)N3CCC4(CC3)OCCO4)C2=O)c1 | 8.0 | 4.7 | 0.9 | 1 | 0.0 | 11.4
COc1cc(CN2C(=O)NC(=O)C3(Cc4cc(C)ccc4N(C)C3)C2=O)cc(OC)c1 (stereo not drawn) | 9.9 | 5.0 | 0.5 | 0.6 | 36.2 | 48.3
Brc1ccc(CN2CCNCC2)s1 | -7.3 | -5.4 | 0.8 | 0.9 | 11.3 | 18.5
O=c1cccc2n1CC1CC2CN(Cc2c(Cl)cccc2Cl)C1 (stereo not drawn) | 20.1 | 5.2 | 0.3 | 0 | 97.2* | 70.0*
O=C(c1ccc(CNS(=O)(=O)c2ccccc2)cc1)N1CCC2(CC1)OCCO2 | 12.4 | -0.6 | . | . | . | .
O=C(CN1CCN(Cc2ccc(Cl)cc2)C1=O)N1CCC2(CC1)OCCO2 | -10.9 | -5.8 | 0.8 | 0.8 | 15.5 | 17.7
CCOC(=O)c1c(C)n(Cc2ccc3c(c2)OCO3)c2ccc(O)cc12 | 1.8 | 2.6 | 0.6 | 0.7 | 25.2 | 42.0
CC(C)Oc1cccc(NC(=O)c2cccn(Cc3ccc4c(c3)OC(F)(F)O4)c2=O)c1 | 19.0 | 0.0 | 0.2 | 0.8 | 24.6 | 84.2*
OC(c1ccccc1)(c1ccccc1)C1CCNCC1 | 22.2 | -4.1 | 0.4 | 1 | 3.3 | 60.2*
Clc1cccc(C2NCCc3[nH]cnc32)c1 (stereo not drawn) | 39.6* | -28.3 | 1 | 1 | -2.2 | 0.3
CCOP(=O)(OCC)C(c1ccccc1)N(C)C=O (stereo not drawn) | 1.1 | -12.2 | 0.9 | 1 | 4.3 | 8.0
SMILES | PostGolgi ctrl | PostGolgi yeast | CYP2C9 activ | CYP2C19 act | CYP2C19 inh | CYP2C9 inhib
O=c1[nH]c(=O)n(Cc2ccc(F)cc2)c(O)c1C=NCCN1CCCCC1 | 32.5* | 17.6 | 1.1 | 1 | 0.8 | -5.0
Cc1cccc(CS(=O)(=O)Cc2ccc(C(=O)N3CCC4(CC3)OCCO4)o2)c1 | -10.2 | 5.0 | 0.4 | 0.7 | 32.7 | 57.7*
CCOc1cccc(C2NCc3ccccc3-n3cccc32)c1O (stereo not drawn) | 0.3 | 1.9 | 0.7 | 0.6 | 38.2 | 26.1
CC(=O)N1CC(=O)Nc2ccc(Cl)cc2C1c1ccc(F)cc1 (stereo not drawn) | . | . | 1 | 0.9 | 9.1 | 1.3
Cc1ccsc1-c1nc(CSCC(=O)N2CCC3(CC2)OCCO3)c(C)o1 | 6.5 | -0.8 | 1 | 0.3 | 67.2* | 1.0
CCCCC12CNCC(C)(CNC1)C2=O | -2.2 | 9.7 | 1.1 | 1 | -4.7 | -7.0

High-throughput results from PubChem BioAssay.
